Screening results from PubChem.
An excerpt weighted towards active compounds, which were near 3.4% of everything screened.
TEAD-YAP block – TEAD-YAP interaction inhibition, primary screen, TEAD-YAP interaction inhibitor project, luminescence, HEK-TIYL cells; AID 1259422, 2018; inhibition, % at 9.12 µM; 640,000 compounds, 1.4% hits; TEAD-Gal4/YAP UAS-luciferase luminescence; in the data active = inhibition above about 32%
FBW7 act – FBW7 E3 ligase activators, primary screen, biochemical, AlphaScreen, human. F-box/WD repeat-containing protein 7 (Homo sapiens), Q969H0. AID 1259310, 2017. normalized activity (activation), % at 26.1 µM. 650,000 compounds, 0.13% hits. AlphaScreen FBW7–phospho-cyclin E peptide binding, activator screen; in the data active = normalized activity above about 1.9%;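 also: purified mutant Fbw7 with reduced substrate affinity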
MITF inh – MITF inhibitors, primary screen, biochemical, AlphaScreen, human | Microphthalmia-associated transcription factor (Homo sapiens), O75030 | 650,000 compounds, 0.91% hits | inhibition, % at 2.6 µM | AID 1259374, 2018 | AlphaScreen MITF homodimerization, bead proximity signal; in the data active = inhibition above about 50%
GPR151 activ – activators of human GPR151, primary screen, cell-based, PathHunter beta-arrestin, luminescence | G-protein coupled receptor 151 (Homo sapiens), Q8TDV0 | AID 1508602, 2020 | 650,000 compounds, 1% hits | PathHunter beta-arrestin GPR151 cells | activation, % at 11.2 µM; in the data active = activation above about 4.9%
Target sequence (Q8TDV0 whole entry, looked up): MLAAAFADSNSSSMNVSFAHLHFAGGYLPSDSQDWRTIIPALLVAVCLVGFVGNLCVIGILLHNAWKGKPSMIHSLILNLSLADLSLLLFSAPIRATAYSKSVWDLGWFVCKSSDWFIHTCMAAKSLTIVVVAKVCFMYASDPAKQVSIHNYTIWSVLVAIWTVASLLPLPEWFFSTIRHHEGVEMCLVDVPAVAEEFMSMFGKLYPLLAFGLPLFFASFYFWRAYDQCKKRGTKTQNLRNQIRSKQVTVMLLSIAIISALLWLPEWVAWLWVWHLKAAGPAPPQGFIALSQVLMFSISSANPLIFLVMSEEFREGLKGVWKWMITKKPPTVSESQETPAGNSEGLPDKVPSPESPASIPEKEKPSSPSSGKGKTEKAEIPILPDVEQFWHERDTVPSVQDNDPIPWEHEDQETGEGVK
Hits are given with their value; – = inactive.

SMILES | TEAD-YAP block | FBW7 act | MITF inh | GPR151 activ
O=C(O)c1ccc(N/N=C/c2cccnc2)cc1 | 32.6 | – | – | –
COc1ccc(C2=NN(C(=O)c3ccco3)C(O)(C(F)(F)F)C2)cc1 (centres undefined) | 41 | – | – | –
CCN(CC)c1ccc2c(C)c(Cl)c(=O)oc2c1 | – | 5.8 | – | –
CCOC(=O)C1=C(C)N=c2s/c(=C\c3cc(C)n(-c4ccc(F)cc4)c3C)c(=O)n2C1c1ccccc1OC(C)C (centres undefined) | – | – | – | –
CC(=O)CC(=O)Nc1ccnn1-c1ccccc1 | – | – | – | –
Cc1cc(C)c2cc(C)c3nn(CCN(C)C)c(=O)n3c2c1 | 41 | – | – | –
CCC(C)(C)c1ccc(OCCCC[n+]2cccc(C)c2C)c(C(C)(C)CC)c1 | 88 | – | – | –
O=C(Nc1ccc(Cl)c(Cl)c1)N(Cc1nnc2n1CCCCC2)c1ccccc1 | – | – | – | –
O=C(Nc1noc2ncccc12)c1ccccc1F | 83 | – | – | –
CC1CCN(Cc2ccc([N+](=O)[O-])cc2)CC1 | – | – | – | –
COC(=O)C1=C(N)n2c(s/c(=C/c3ccco3)c2=O)=C(C(=O)OC)C1c1ccco1 (centres undefined) | 49 | – | – | –
O=C(N/N=C(\c1ccccc1)c1ccncc1)c1ccccc1 | – | – | – | –
CNC(=O)/C(C#N)=C/c1ccc(-c2ccc(Cl)c(Cl)c2)o1 | – | 1.9 | – | –
O=C1c2ccccc2C(=O)N1CN(C(=O)c1cc2nc(-c3cccs3)cc(C(F)(F)F)n2n1)c1cccc(F)c1 | – | – | – | –
Cc1sc2nc(C3CCCN(C(=O)Cc4ccc(F)cc4)C3)[nH]c(=O)c2c1C (centres undefined) | – | – | – | –
COC(=O)C1=C(C)NC2=C(C(=O)CC(C)(C)C2)C1c1ccc(C(F)(F)F)cc1 (centres undefined) | – | – | – | –
Cc1csc(NC(=O)c2cc([N+](=O)[O-])ccc2Sc2nnnn2C)n1 | 38.9 | – | – | –
COc1cccc(Nc2nnc(SCC(=O)NNC(=O)c3ccccn3)s2)c1 | 79 | – | – | –
CCOc1ccc(-c2noc(-c3cccs3)n2)cc1OCC | – | – | – | –
O=C(NCCc1ccccc1)c1ccc(OC2CCN(C(=O)Cn3cncn3)CC2)cc1 | 76.5 | – | – | –
CCOC(=O)COc1ccc(/C=C2\Sc3ccccc3C2=O)cc1OC | – | – | – | –
COc1cc([N+](=O)[O-])cc(/C=N/NC(=O)c2cc(C)[nH]n2)c1O | – | – | 59.0 | –
CCCNC(=O)c1cnc(-c2ccc(N3CCOCC3)nc2)s1 | – | – | – | –
CCN(CC)c1ccc(NC(=O)/C=C\c2ccccc2)cc1 | – | – | – | –
CCOC(=O)c1c(NC(=O)c2ccc(C)cc2)sc(C)c1C | – | – | – | –
SMILES | TEAD-YAP block | FBW7 act | MITF inh | GPR151 activ
Cn1cc(-c2ccc3cnc(Nc4ccc(N5CCOCC5)cc4)nc3c2)cn1 | 60 | – | – | –
CN(C)c1cccc2c1C(=O)c1ccccc1C2=O | – | – | 55 | –
O=C(c1ccc(Br)cc1)c1cc([N+](=O)[O-])ccc1N1CCOCC1 | 54 | – | – | –
CN1CCN(c2ccc(-c3nc4ccc(C(=O)NCCO)cc4s3)cc2)CC1 | 67 | – | – | –
CCc1c(C(=O)c2ccc(C)cc2)n2c(C)csc2[n+]1-c1ccccc1 | 40 | – | – | –
C(=Nc1ccc(N2CCOCC2)cc1)c1cccnc1 | – | – | – | –
C=CCn1c(C)cn2c3c(=O)n(CCCC)c(=O)n(C)c3nc12 | – | – | – | –
COc1cccc(NC(=O)Cn2c(C)cc(=O)c3cccc(OC)c32)c1 | 49 | – | – | –
O=C(COc1ccccc1Br)NCc1ccccc1 | – | – | – | –
CCSc1nc(-c2ccccc2)ccc1C#N | – | – | – | –
COc1cc(/C=C/C(=O)OCc2cc(Cl)cc3c2OCOC3)ccc1OCC#N | – | – | – | –
CC(=O)N1CCc2cc(Br)cc(S(=O)(=O)N3CCCCC3)c21 | – | – | – | –
COc1cc(-c2c(C#N)c(N)nc(SCC(=O)O)c2C#N)cc(OC)c1OC | – | – | – | –
CN(C)c1ccc(/C=N/NC(=O)c2cccc(O)c2)cc1 | 60 | – | – | –
CC(=O)Oc1ccc(N2C(=O)c3ccc(-c4nc5ccccc5c(=O)o4)cc3C2=O)c(C)c1 | – | – | – | –
CCN1CCN(S(=O)(=O)c2cc(C(=O)Nc3ccc(Oc4ccccc4)cc3)ccc2F)CC1 | 65.6 | – | – | –
CC1=C/C(=N\Nc2nc3ccccc3[nH]2)CC1 | 32 | – | – | –
CN(C)c1ccc(CN2CCN(c3ncccn3)CC2)cc1 | – | – | – | –
COc1cccc(/C=N/NC(=O)Cn2c3ccccc3c(=O)c3ccccc32)c1O | 50.4 | – | – | –
c1ccc2c(Nc3nc4ncnc(Nc5ccc(N6CCOCC6)cc5)c4[nH]3)nccc2c1 | 40 | – | – | –
COc1ccc(CC2(CCC(=O)NCCn3ccc4ccccc43)CCC(=O)N2)cc1OC (centres undefined) | – | – | – | –
CCC(CC)C(=O)Nc1ccc(S(=O)(=O)Nc2nccc(C)n2)cc1 | – | – | – | –
O=C(Nc1ccc(N2CCOCC2)cc1)c1cnccn1 | 48.7 | – | – | –
COc1ccc(C(=O)Nc2ncc(Cc3ccc(C)cc3)s2)cc1OC | 39 | – | – | –
OCC1CCCN1c1cc(Nc2ccc3c(c2)OCO3)ncn1 (centres undefined) | 37.0 | – | – | –
SMILES | TEAD-YAP block | FBW7 act | MITF inh | GPR151 activ
COc1ccccc1NC(=O)CN1CCN(c2nccn2-c2ccc(C)cc2)CC1 | – | – | – | –
O=C(c1ccccc1)N1CCN(c2nc(-c3ccccc3)c3cc(Cl)ccc3n2)CC1 | – | 1.9 | – | –
O=[N+]([O-])c1cccc(S(=O)(=O)N2CCc3ccccc32)c1 | 32.4 | – | – | –
Nc1ccc2oc(-c3cc(Br)ccc3Cl)nc2c1 | 41 | – | – | –
O=C1N/[N+](=C\c2ccccc2)C2Cc3ccccc3C12 (centres undefined) | – | – | – | –
Cc1ccc(C)c(CSc2nc3[nH]ncc3c(=O)[nH]2)c1 | 36.7 | – | – | –
Cc1sc(NC(=O)c2cccnc2)nc1-c1ccc2c(c1)CCN2C(=O)CC(C)(C)C | – | – | – | –
Cc1ccc(-c2cnc(SCC(=O)N3CCCC3)n2C)cc1 | 58 | – | – | –
COc1ccc2c(c1)-c1cc(Cl)ccc1S(=O)(=O)N2S(=O)(=O)c1ccc(C)cc1 | – | – | – | –
CCOc1ccc2nc(N3CCCC(NCc4nccn4C)CC3)nc(C)c2c1 (centres undefined) | – | – | – | –
COc1ccc(-n2ncnc2-c2cccc(-n3ncc4cc(Nc5ccccc5F)ccc43)c2)cc1 | 38 | – | – | –
